From PubChem
This excerpt belongs to a sample that is enriched for hits.
Cycloheximide cs: counter-screen for Shiga toxin inhibitors: cycloheximide protein synthesis inhibition | cell reporter, cycloheximide protein synthesis inhibition counterscreen | max response, % | 12% of 300,000 active | AID 2314; in the data active = max response mostly above about 13%, no sharp cut-off; inactive = mostly below about 14%; also: read at 38.3 µM for the half of the compounds with a filed dose
Giardia FBPA inh: Giardia lamblia aldolase inhibition. A8B2U2. purified Giardia FBPA. Potency, µM (titrated, usually from 59.6 µM), usual class: inhibitors. 0.71% of 290,000 active. AID 2451; also: nearly all actives have a fitted effect of over 55% in size
Target sequence (A8B2U2 whole entry, looked up): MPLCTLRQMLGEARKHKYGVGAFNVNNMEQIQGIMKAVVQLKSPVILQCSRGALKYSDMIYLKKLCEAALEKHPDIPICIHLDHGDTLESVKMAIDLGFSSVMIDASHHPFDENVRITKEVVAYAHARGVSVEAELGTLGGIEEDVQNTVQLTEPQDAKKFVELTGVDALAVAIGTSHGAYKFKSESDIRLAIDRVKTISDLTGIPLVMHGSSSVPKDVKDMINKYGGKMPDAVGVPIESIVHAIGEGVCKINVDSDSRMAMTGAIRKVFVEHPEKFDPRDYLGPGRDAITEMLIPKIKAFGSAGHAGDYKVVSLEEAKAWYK
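40 nM FBPA preincubated 10 min at RT with compound (up to 57.5 uM final), then substrate plus GAPDH/TPI/NAD/arsenate coupling and diaphorase/resazurin added. Fluorescence read after 20 min at RT, 525/598 nm.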
Tb PYK inh: blocks Trypanosoma brucei pyruvate kinase. Potency, µM (doses to about 76.8 µM), most hits filed as inhibitors. TbPYK enzyme, Kinase-Glo Plus ATP luminescence, 45 min. 0.12% of 410,000 active. AID 624173. Q57TT1; also: nearly all actives have a fitted effect of over 50% in size
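Screened from lowest to highest concentration, compounds were pinned into TbPYK/substrate mixtures, and ADP (130 uM final) was added. Plates sat at room temperature for 45 min prior to Kinase-Glo Plus detection by luminescence.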
Sm TGR block: blocks Schistosoma mansoni thioredoxin glutathione reductase | purified TGR, DTNB reduction, TNB absorbance 405 nm | Potency, µM (top dose mostly 114 µM), actives largely listed as inhibitors | 3% of 360,000 active | AID 485364; also: nearly all actives have a fitted effect of over 60% in size
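First, TGR (20 nM dispensed) and NADPH were mixed with compound. Second, a 15 min room-temperature incubation followed. Third, further NADPH and then DTNB were added to start the reaction. Finally, TNB absorbance was monitored kinetically.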
LmPK inh: blocks Leishmania mexicana pyruvate kinase activity; AID 1721; Potency, µM (top dose mostly 57.5 µM), actives largely listed as inhibitors; purified LmPK, Kinase-Glo ATP luminescence, 1 h; Q27686; 0.37% of 290,000 active
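ATP generated from ADP (0.1 mM) and PEP (0.5 mM) by 0.1 nM LmPK over 1 h at room temperature (pH 7.2 imidazole buffer) was detected by coupled luciferase luminescence. Values were normalized to uninhibited and no-enzyme wells.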
Shiga inhibitor: Shiga toxin inhibition | Vero cells, Shiga toxin protein synthesis inhibition reporter | inhibition, % at 38.7 µM | 9.2% of 290,000 active; in the data active = inhibition mostly above about 28%, no sharp cut-off; inactive = mostly below about 43%
Each line names hits and unclear results; the compound was inactive in the other large screens. Unless noted, calls follow the shape of the dose curve; as a rule, active = well fitted curve in the direction sought with a large enough effect; inconclusive = small, poorly fitted or top-dose-only effect, or another doubt; inactive = no such curve, though single readings can be large; an effect the other way counts as inactive or inconclusive.

Cc1occc1C(=O)NC1CCCCCCC1	Cycloheximide cs 40, Shiga inhibitor 60
Cc1ccc(C)c(NC(=O)Cn2nnc(-c3ccc(N4CCOCC4)cc3)n2)c1	none
C[n+]1c2ccccc2nc2ccc(NCCO)cc21	Cycloheximide cs 13, Giardia FBPA inh inconclusive, Tb PYK inh inconclusive, Sm TGR block 10µM
COc1cccc(-c2cncnc2N(C)Cc2ccco2)c1	none (no result: Cycloheximide cs, Tb PYK inh, Sm TGR block, LmPK inh, Shiga inhibitor)
CC(N=c1ccccn1C(=O)Nc1ccc(F)cc1)c1ccco1 (stereo not drawn)	none
CCOC(=O)c1cnc2c(C)cccc2c1NCc1ccco1	Cycloheximide cs 24.2, Shiga inhibitor 37.0
CN(C)S(=O)(=O)Oc1cccc(C(=O)Nc2ccc(Cl)cc2)c1	Cycloheximide cs 45, Shiga inhibitor 153
O=C(Nc1ccc(F)cc1F)c1ccc2c(c1)OCCO2	Cycloheximide cs 29, LmPK inh inconclusive, Shiga inhibitor 83
COc1ccccc1CNC(=O)c1ccc(CS(=O)Cc2cccc(Cl)c2)o1 (stereo not drawn)	Sm TGR block 22µM (no result: Giardia FBPA inh)
COc1ccc(-c2cc(C(=O)Nc3cc(Cl)ccc3O)no2)cc1	Cycloheximide cs 38, Shiga inhibitor 70
O=C(Nc1ccon1)Nc1ccc(Cl)cc1Cl	Cycloheximide cs 25, Shiga inhibitor 42
CN1CCN(C(=O)c2cc3c(s2)-c2ccccc2S(=O)(=O)C3)CC1	none
CCOC(=O)CSc1ncnc2c1cnn2-c1ccc(C)cc1	none
CCOc1cccc(OCCCOc2ccccc2)c1	Cycloheximide cs 15
Cc1ccc(NC(=O)c2ccc(-n3c(C)nnc3C)cc2)cc1F	none (no result: Cycloheximide cs, Giardia FBPA inh, LmPK inh, Shiga inhibitor)
Cc1ccc(C(=O)c2cc(O)c(O)c([N+](=O)[O-])c2)cc1	none (no result: Cycloheximide cs, Giardia FBPA inh, Sm TGR block, LmPK inh, Shiga inhibitor)
Cc1ccc(-c2cn3cccc(C)c3n2)cc1	Cycloheximide cs 33, LmPK inh 25µM, Shiga inhibitor 51
Cc1[nH]c2ccccc2c1/C=C(\C#N)C(=O)NCC1CCCO1 (stereo not drawn)	Cycloheximide cs 18
CS(=O)(=O)Nc1ccc(C2=NN(S(C)(=O)=O)C(c3ccc4c(c3)OCO4)C2)cc1 (stereo not drawn)	Cycloheximide cs 30.1, Shiga inhibitor 85.0
COc1cc2c(cc1OC)C(=O)OC2	none (no result: Cycloheximide cs, Tb PYK inh, Sm TGR block, LmPK inh, Shiga inhibitor)
COc1ccc(N2C(=O)/C(=C\c3ccco3)N=C2SCC(=O)NC(C)C)cc1Cl	none
O=C(/C=C/c1ccc(N2CCC(c3ccccc3)=N2)cc1)c1ccccc1	Cycloheximide cs 39.0, Shiga inhibitor 79.6
O=C(Nc1ccc(Cl)cc1)N1N=CCC1c1ccccc1 (stereo not drawn)	Cycloheximide cs 20
CCCCn1c(N)c(N(CCOC)C(=O)c2ccc(N3C(=O)CCC3=O)cc2)c(=O)[nH]c1=O	none (no result: Cycloheximide cs, Giardia FBPA inh, LmPK inh, Shiga inhibitor)
CCOCCCn1c(SCC(=O)Nc2cc(C)ccc2C)nc2c(oc3ccccc32)c1=O	none (no result: Cycloheximide cs, Giardia FBPA inh, LmPK inh, Shiga inhibitor)
COc1c(C)cc(S(=O)(=O)NCc2ccco2)c(C)c1C	Cycloheximide cs 15
Cc1ccccc1NC(=O)Cn1c(SCC(=O)Nc2ccc(F)cc2)nc2ccccc21	none (no result: Cycloheximide cs, Giardia FBPA inh, LmPK inh, Shiga inhibitor)
C/C(=N\NC(=O)c1cccs1)c1cccnc1	none
CCCCc1ccc(NC(=O)CC(C)=O)cc1	none
COc1ccc(C2CC(c3cccs3)=NN2S(C)(=O)=O)cc1 (stereo not drawn)	Cycloheximide cs 32.4, Shiga inhibitor 120.8
C=C1C(=O)[C@]23[C@H](O)[C@H]1CC[C@H]2[C@@]12COC3(O)[C@H](O)[C@@H]1C(C)(C)CC[C@@H]2O	none (no result: Tb PYK inh, Sm TGR block, LmPK inh)
O=S(=O)(c1ccc2c(c1)OCCO2)N1CCN(S(=O)(=O)c2ccc(F)cc2F)CC1	none (no result: Giardia FBPA inh, Tb PYK inh, Sm TGR block, LmPK inh)
CCCCCC1Nc2cc(C(F)(F)F)c(S(N)(=O)=O)cc2S(=O)(=O)N1 (stereo not drawn)	none (no result: Cycloheximide cs, Giardia FBPA inh, Sm TGR block, LmPK inh, Shiga inhibitor)
CC(Cn1cnc2ccccc21)C(=O)O (stereo not drawn)	none
O=C(/C=C/c1ccccc1)Nc1scc(-c2ccccc2)c1C(=O)O	Cycloheximide cs 30, Giardia FBPA inh inconclusive, Shiga inhibitor 59
Cc1ccccc1-c1nc(CS(=O)CC(=O)NCc2ccc3c(c2)OCO3)c(C)o1 (stereo not drawn)	Sm TGR block inconclusive (no result: Giardia FBPA inh)
Cc1cccc(-c2c3c(=O)n(C)c(=O)n(C)c3c3cnc4ccccc4n23)c1	none (no result: Cycloheximide cs, Giardia FBPA inh, LmPK inh, Shiga inhibitor)
